Where “and” joins values, the source holds several entries; their conditions need not be identical. Identical values can stand only once. Results filed as inconclusive are left out. Entries that show only a call come without a potency. More than one record can exist for a structure, and the calls need not agree. Calls of active or inactive are those of the source. Unless noted, calls come from the whole dose curve.
Assays:
[1] = qHTS assay to identify small molecule antagonists of the sonic hedgehog signaling (Shh) pathway (AID 1259369); note: nearly all actives have a fitted effect of over 45% in size; note: potency is the fitted concentration of half-maximal effect
How it was run: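 Cells are plated and held 4hr at 37 C, compounds (DMSO) are pinned in, conditioned medium is added to stimulate the pathway, and after 24hr luciferase reagent is added for 30min before luminescence is read.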

[2] = qHTS assay to identify small molecule agonists of the androgen receptor (AR) signaling pathway in the presence of an antagonist - cell viability counter screen (AID 1259379; active = well fitted curve in the direction sought with a large enough effect in the repeat runs; an effect the other way counts as inactive or inconclusive; note: nearly all actives have a fitted effect of over 25% in size; note: potency is the fitted concentration of half-maximal effect)
How it was run: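 Cytotoxicity is assessed by CellTiter-Fluor in MDA-kb2 cells carrying an MMTV-driven luciferase reporter. Cells receive 3.0uM nilutamide plus compounds at 15 concentrations and incubate 16 hr at 37C without CO2 before fluorescence reading.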

[3] = target: Androgen receptor (Homo sapiens) (UniProt P10275); assay: qHTS assay to identify small molecule agonists of the androgen receptor (AR) signaling pathway in the presence of an antagonist (AID 1259381); note: nearly all actives have a fitted effect of over 15% in size
How it was run: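 Agonist-mode confirmation screen: human MDA-kb2 cells stably expressing luciferase under an MMTV promoter bearing AR and GR response elements, co-treated with 3.0uM nilutamide (final). Luminescence measured after 16hr compound incubation.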

[4] = qHTS assay to identify small molecule agonists or antagonists of the thyroid stimulating hormone receptor (TSHR) signaling pathway - wild type cell line counter screen (AID 1259384)
How it was run: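 Counter screen in untransfected Hek293: compounds (15-point titration, triplicate) plus phosphodiesterase inhibitor Ro20-1724 added after 18 h plating; 30 min RT. Intracellular cAMP via competitive d2/cryptate immunoassay, 1 h incubation.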

[5] = target: Thyrotropin receptor (Homo sapiens) (UniProt P16473); assay: qHTS assay to identify small molecule antagonists of the thyroid stimulating hormone receptor (TSHR) signaling pathway (AID 1259385); note: nearly all actives have a fitted effect of over 20% in size; note: potency is the fitted concentration of half-maximal effect
How it was run: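 Antagonist mode: compound-treated TSHR-expressing HEK293 cells were stimulated with 1.5 ng/mL TSH (final) in presence of Ro20-1724 for 30 min at RT. HTRF cAMP detection after 1 h; each compound tested at 15 concentrations, triplicate.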

[6] = qHTS assay to identify small molecule antagonists of the estrogen receptor beta (ER-beta) signaling pathway - cell viability counter screen (AID 1259382; active = well fitted curve in the direction sought with a large enough effect in the repeat runs; an effect the other way counts as inactive or inconclusive; note: nearly all actives have a fitted effect of over 55% in size; note: potency is the fitted concentration of half-maximal effect)
How it was run: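 Cytotoxicity counter screen multiplexed with the beta-lactamase antagonist assay: GripTite HEK293T ER-beta-bla cells were treated 16 hr with test chemicals in the presence of 1nM 17-beta-estradiol, and viability was measured by CellTiter-Glo.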

[7] = target: Estrogen receptor (Homo sapiens) (UniProt P03372); assay: qHTS assay to identify small molecule agonists of the estrogen receptor alpha (ER-alpha) signaling pathway in the presence of an antagonist (AID 1259383); note: top concentration of the series differs between compounds; nearly all actives have a fitted effect of over 15% in size
How it was run: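 Agonist-mode confirmation in the presence of the ER antagonist ICI-182,780 at 10.0nM final. Breast-derived VM7Luc4E2 reporter cells were exposed to compounds for 22hr, and ERE-driven luciferase was quantified by luminescence.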

[8] = qHTS assay to identify small molecule agonists of the estrogen receptor beta (ER-beta) signaling pathway - cell viability counter screen (AID 1259380; active = well fitted curve in the direction sought with a large enough effect in the repeat runs; an effect the other way counts as inactive or inconclusive; note: nearly all actives have a fitted effect of over 30% in size; note: potency is the fitted concentration of half-maximal effect)
How it was run: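 Cytotoxicity is measured in parallel with the reporter screen: after 16 hr compound exposure at 37C and a 2 hr LiveBLAzer step, CellTiter-Glo is added to the same ER-beta-UAS-bla HEK293T wells and luminescence read after 30 min.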

Estrogen receptor (Homo sapiens), sequence (P03372 whole entry, looked up): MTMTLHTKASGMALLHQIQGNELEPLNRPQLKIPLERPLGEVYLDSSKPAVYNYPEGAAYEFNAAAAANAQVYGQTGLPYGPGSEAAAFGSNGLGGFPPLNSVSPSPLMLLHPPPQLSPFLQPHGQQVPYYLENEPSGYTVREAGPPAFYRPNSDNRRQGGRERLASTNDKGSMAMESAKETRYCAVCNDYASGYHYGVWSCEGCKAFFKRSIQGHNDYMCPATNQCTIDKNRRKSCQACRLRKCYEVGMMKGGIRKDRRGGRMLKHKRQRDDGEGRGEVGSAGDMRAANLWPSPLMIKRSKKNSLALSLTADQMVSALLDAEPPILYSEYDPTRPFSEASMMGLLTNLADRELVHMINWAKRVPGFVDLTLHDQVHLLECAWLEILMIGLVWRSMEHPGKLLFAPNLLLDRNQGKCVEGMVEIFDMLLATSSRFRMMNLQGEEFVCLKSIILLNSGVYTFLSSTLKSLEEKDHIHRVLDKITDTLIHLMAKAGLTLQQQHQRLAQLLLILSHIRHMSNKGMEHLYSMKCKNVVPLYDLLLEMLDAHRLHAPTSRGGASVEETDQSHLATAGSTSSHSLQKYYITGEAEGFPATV
Thyrotropin receptor (Homo sapiens), sequence (P16473 whole entry, looked up): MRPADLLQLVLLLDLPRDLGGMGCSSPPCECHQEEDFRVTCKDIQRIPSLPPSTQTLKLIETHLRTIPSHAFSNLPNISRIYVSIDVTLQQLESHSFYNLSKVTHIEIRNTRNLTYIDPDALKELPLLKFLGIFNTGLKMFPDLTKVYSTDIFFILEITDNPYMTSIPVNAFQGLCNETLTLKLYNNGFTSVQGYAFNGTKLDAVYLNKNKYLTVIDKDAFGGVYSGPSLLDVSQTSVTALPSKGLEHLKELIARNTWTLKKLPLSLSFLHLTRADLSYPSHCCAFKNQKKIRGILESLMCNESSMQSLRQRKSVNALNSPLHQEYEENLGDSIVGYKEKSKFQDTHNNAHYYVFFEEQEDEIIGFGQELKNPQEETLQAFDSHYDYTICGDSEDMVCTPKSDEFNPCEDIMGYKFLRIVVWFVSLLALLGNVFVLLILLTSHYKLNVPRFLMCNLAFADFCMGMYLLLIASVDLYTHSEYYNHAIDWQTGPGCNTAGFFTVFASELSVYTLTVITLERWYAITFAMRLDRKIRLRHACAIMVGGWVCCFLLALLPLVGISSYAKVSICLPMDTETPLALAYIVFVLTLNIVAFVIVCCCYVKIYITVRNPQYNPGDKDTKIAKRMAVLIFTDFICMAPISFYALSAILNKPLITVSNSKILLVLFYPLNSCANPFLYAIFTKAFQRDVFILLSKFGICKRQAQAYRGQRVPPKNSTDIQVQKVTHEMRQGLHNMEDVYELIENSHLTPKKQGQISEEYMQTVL
Androgen receptor (Homo sapiens), sequence (P10275 whole entry, looked up): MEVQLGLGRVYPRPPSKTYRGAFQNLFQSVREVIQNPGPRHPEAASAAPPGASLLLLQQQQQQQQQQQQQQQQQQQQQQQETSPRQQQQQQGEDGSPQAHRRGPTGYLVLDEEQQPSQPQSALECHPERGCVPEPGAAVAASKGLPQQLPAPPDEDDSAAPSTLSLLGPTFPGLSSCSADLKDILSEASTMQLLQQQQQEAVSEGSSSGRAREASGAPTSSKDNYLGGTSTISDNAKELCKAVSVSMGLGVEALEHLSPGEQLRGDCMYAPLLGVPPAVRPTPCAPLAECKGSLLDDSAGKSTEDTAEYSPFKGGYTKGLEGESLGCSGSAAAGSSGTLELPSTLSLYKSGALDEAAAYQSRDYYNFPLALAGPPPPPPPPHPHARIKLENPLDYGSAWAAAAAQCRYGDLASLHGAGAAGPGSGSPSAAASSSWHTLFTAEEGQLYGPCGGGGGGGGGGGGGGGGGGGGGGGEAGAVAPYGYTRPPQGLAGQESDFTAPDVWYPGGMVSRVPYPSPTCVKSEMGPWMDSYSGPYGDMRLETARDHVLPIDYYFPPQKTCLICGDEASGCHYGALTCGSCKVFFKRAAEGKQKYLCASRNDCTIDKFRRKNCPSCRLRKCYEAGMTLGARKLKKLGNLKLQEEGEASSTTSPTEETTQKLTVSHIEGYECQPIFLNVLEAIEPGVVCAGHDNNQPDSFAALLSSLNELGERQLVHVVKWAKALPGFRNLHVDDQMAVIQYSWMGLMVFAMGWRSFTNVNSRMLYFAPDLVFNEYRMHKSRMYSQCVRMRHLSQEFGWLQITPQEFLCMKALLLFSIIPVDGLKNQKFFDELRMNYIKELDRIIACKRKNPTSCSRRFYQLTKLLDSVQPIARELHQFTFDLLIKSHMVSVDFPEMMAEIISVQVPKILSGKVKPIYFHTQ

Row | SMILES | Potency [1] | Potency [2] | Potency [3] | Potency [4] | Potency [5] | Potency [6] | Potency [7] | Potency [8]
1 | O=C(Nc1ncc([N+](=O)[O-])s1)c1cccs1 | inactive | 26.6 µM (active) | inactive | inactive | inactive | – | – | –
2 | CC12CCC(CC1)C(C)(C)O2 | inactive | inactive | – | inactive | inactive | inactive | inactive | –
3 | CC/C(=C(\c1ccccc1)c1ccc(OCCN(C)C)cc1)c1ccccc1 | 23.7 µM (active) [middle of 4 runs] | 69 µM (active) and 48.9 µM (active) and 48.6 µM (active) | – | inactive | 61.5 µM (active) and 21.1 µM (active) | 27.3 µM (active) and 21.9 µM (active) and 29.8 µM (active) | – | –
4 | CS(=O)(=O)OCCCCOS(C)(=O)=O | inactive | inactive | – | inactive | inactive | inactive | – | inactive
5 | CN(C)C(=O)Nc1ccc(Cl)c(Cl)c1 | inactive | – | inactive | inactive | inactive | inactive | – | inactive
6 | Cn1c(=O)c2c(ncn2C)n(C)c1=O | 17.4 µM (active) and inactive | 55.1 µM (active) and inactive | – | – | – | inactive | – | inactive
7 | CC(=O)C(=O)O | inactive | inactive | – | inactive | inactive | inactive | – | inactive
8 | CCCC[P+](CCCC)(CCCC)CCCC | inactive | 60.9 µM (active) and 62.3 µM (active) and 61.1 µM (active) | – | inactive | inactive | inactive | – | –
9 | NC(=O)n1c(O)c(C(=O)c2cccs2)c2cc(Cl)ccc21 | 10.6 µM (active) | 29.8 µM (active) | – | inactive | inactive | inactive | inactive | –
10 | CCCCNC(=O)NS(=O)(=O)c1ccc(C)cc1 | inactive | – | – | – | – | inactive | – | inactive
11 | COc1cccc(O)c1O | 8.97 µM (active) | – | inactive | – | – | inactive | inactive | 56.6 µM (active)
12 | COc1ccc2cc(S(=O)(=O)N[C@H](CC(=O)N[C@H](Cc3ccc(CN4[C@H](C)CCC[C@@H]4C)cc3)C(=O)N(C)C(C)C)c3ccc4c(c3)OCO4)ccc2c1 | inactive | 51.6 µM (active) | – | inactive | 57.9 µM (active) | 29 µM (active) | – | 18.3 µM (active)
13 | CN[C@H]1CC[C@@H](c2ccc(Cl)c(Cl)c2)c2ccccc21 | 18.8 µM (active) | inactive | – | inactive | inactive | 18.8 µM (active) | – | –
14 | CN1[C@@H]2CC(OC(=O)[C@H](CO)c3ccccc3)C[C@H]1[C@@H]1O[C@@H]12 (stereo not given in full) | inactive | inactive | – | inactive | inactive | inactive | – | –
15 | CCCCC1(COC(=O)CCC(=O)O)C(=O)N(c2ccccc2)N(c2ccccc2)C1=O | inactive | inactive | inactive | inactive | inactive | inactive | – | inactive
16 | Cc1ncc([N+](=O)[O-])n1CCO | inactive | inactive | – | inactive | inactive | inactive | inactive | inactive
17 | CCCCCCc1ccc(O)cc1O | 43.4 µM (active) | inactive | inactive | inactive | inactive | 48.7 µM (active) and inactive | – | 48.7 µM (active) and 48.6 µM (active)
18 | O=C1NS(=O)(=O)c2ccccc21 | inactive | inactive | – | inactive | inactive | inactive | – | inactive
19 | CC(=O)CCC(=O)O | inactive | inactive | – | inactive | inactive | inactive | – | inactive
20 | CCCCCCCCCCCC[N+](C)(C)Cc1ccccc1 | 2.13 µM (active) and 419 nM (active) and 3.76 µM (active) | 23.9 µM (active) and 33.3 µM (active) and 26.6 µM (active) | – | inactive | inactive | 26.8 µM (active) and 37.4 µM (active) and 11.9 µM (active) | – | –
21 | Cc1ncc([N+](=O)[O-])n1C | inactive | – | – | inactive | inactive | inactive | – | –
